Assay results as given in the supplement of paper PMC10849652.
Targets with a hit are over-represented here; the source holds about 8,800 in all. About 0.5% of all pairs of compound and target were hits. Values without a mark were called inactive.

What was measured:
Assay in all cases: log2 fold change, soluble protein after heating vs DMSO (PISA); higher = thermal stabilisation; K562 lysate, 10 uM; active = over 0.2 and 3.5 SD of the protein, either way, in both replicates (recomputed)
vemurafenib = compound: CCCS(=O)(=O)Nc1ccc(F)c(C(=O)c2c[nH]c3ncc(-c4ccc(Cl)cc4)cc23)c1F [vemurafenib]
Procedure, shortened: (§1)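 Values give the log-two fold change in thermal stability against solvent controls, from duplicates. Crude K562 extract at 1 mg/mL protein, made by dounce homogenisation in PBS pH 7.4 with 1 mM MgCl2, was treated with 10 μM compound for 30 min. After 3 min heating across 48°C-58°C, aliquots were pooled, adjusted to 0.5% NP-40 at 4°C and centrifuged at 21,000xg for 90 min. The supernatant was measured by TMTpro 16plex LC-MS/MS with channel sums equalised.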

[1] = compound: CCCS(=O)(=O)Nc1ccc(F)c(C(=O)c2c[nH]c3ncc(Cl)cc23)c1F
Procedure, shortened: as §1

barasertib = compound: CCN(CCCOc1ccc2c(Nc3cc(CC(=O)Nc4cccc(F)c4)[nH]n3)ncnc2c1)CCOP(=O)(O)O [barasertib]
Procedure, shortened: as §1

[2] = compound: CC[C@@H]1C(=O)N(C)c2cnc(Nc3ccc(C(=O)NC4CCN(C)CC4)cc3OC)nc2N1C1CCCC1
Procedure, shortened: as §1

volasertib = compound: CC[C@@H]1C(=O)N(C)c2cnc(Nc3ccc(C(=O)N[C@H]4CC[C@H](N5CCN(CC6CC6)CC5)CC4)cc3OC)nc2N1C(C)C [volasertib]
Procedure, shortened: as §1

[3] = compound: CCn1c(C(=O)N(C2CC2)C2CC2)cc2c3c(ncn3C)c(Nc3cc(C)n(C)n3)nc21
Procedure, shortened: as §1

[4] = compound: CCn1cc(-c2ccnc3[nH]c(-c4cccc(CN(C)C)c4)cc23)c(-c2ccc(NC(=O)N(C)C)cc2)n1
Procedure, shortened: as §1

[5] = compound: CN1CCC(CNc2ccc3ncc(-c4cccc(OC(F)(F)F)c4)n3n2)CC1
Procedure, shortened: as §1

saracatinib = compound: CN1CCN(CCOc2cc(OC3CCOCC3)c3c(Nc4c(Cl)ccc5c4OCO5)ncnc3c2)CC1 [saracatinib]
Procedure, shortened: as §1

sotrastaurin = compound: CN1CCN(c2nc(C3=C(c4c[nH]c5ccccc45)C(=O)NC3=O)c3ccccc3n2)CC1 [sotrastaurin]
Procedure, shortened: as §1

alvocidib = compound: CN1CC[C@H](c2c(O)cc(O)c3c(=O)cc(-c4ccccc4Cl)oc23)[C@H](O)C1 [alvocidib]
Procedure, shortened: as §1

Tubastatin A = compound: CN1CCc2c(c3ccccc3n2Cc2ccc(C(=O)NO)cc2)C1 [Tubastatin A]
Procedure, shortened: as §1

defactinib = compound: CNC(=O)c1ccc(Nc2ncc(C(F)(F)F)c(NCc3nccnc3N(C)S(C)(=O)=O)n2)cc1 [defactinib]
Procedure, shortened: as §1

[6] = compound: CNc1nc(-c2ccc3c(N)n[nH]c3c2)cc(N2C[C@@H](C(=O)NC3CCCCC3)CC[C@H]2C)n1
Procedure, shortened: as §1

encorafenib = compound: COC(=O)N[C@@H](C)CNc1nccc(-c2cn(C(C)C)nc2-c2cc(Cl)cc(NS(C)(=O)=O)c2F)n1 [encorafenib]
Procedure, shortened: as §1

[7] = compound: COC(=O)[C@H](CCSC)NC(=O)C1=C(C=C(C=C1)NC[C@H](CS)N)C2=CC=CC=C2
Procedure, shortened: as §1

alisertib = compound: COc1cc(Nc2ncc3c(n2)-c2ccc(Cl)cc2C(c2c(F)cccc2OC)=NC3)ccc1C(=O)O [alisertib]
Procedure, shortened: as §1

[8] = compound: COc1cc2nc(-c3cc(F)ccc3O)nc(N[C@@H]3CNC[C@H]3C(C)(C)O)c2cc1OC
Procedure, shortened: as §1

gefitinib = compound: COc1cc2ncnc(Nc3ccc(F)c(Cl)c3)c2cc1OCCCN1CCOCC1 [gefitinib]
Procedure, shortened: as §1

[9] = compound: CNC(=O)C1=CC=CC=C1NC2=NC(=NC=C2Cl)NC3=C(C=C(C=C3)N4CCOCC4)OC
Procedure, shortened: as §1

Chain of UniProt P80108 (P80108 whole entry, looked up): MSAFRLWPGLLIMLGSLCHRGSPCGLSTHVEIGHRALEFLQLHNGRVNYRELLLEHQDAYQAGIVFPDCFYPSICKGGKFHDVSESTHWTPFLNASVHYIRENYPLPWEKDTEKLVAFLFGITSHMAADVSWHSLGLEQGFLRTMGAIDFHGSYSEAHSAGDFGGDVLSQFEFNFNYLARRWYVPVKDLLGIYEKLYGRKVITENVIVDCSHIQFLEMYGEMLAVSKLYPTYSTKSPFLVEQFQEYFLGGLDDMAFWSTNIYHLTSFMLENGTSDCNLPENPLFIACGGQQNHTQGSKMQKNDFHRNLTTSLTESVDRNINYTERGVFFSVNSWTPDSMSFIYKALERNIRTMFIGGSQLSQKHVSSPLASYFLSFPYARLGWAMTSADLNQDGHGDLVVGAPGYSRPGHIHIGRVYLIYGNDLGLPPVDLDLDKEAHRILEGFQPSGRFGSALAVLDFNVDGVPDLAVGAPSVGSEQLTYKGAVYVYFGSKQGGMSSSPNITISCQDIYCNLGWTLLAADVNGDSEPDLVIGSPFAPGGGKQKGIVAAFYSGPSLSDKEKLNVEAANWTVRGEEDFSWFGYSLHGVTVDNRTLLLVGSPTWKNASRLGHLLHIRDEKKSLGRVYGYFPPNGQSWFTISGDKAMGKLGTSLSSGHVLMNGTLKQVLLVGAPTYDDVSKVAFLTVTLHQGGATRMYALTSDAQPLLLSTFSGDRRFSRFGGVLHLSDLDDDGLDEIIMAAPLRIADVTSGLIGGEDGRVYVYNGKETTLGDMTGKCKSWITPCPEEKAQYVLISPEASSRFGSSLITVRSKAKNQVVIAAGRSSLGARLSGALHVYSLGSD
Chain of UniProt Q96EW2 (Q96EW2 whole entry, looked up): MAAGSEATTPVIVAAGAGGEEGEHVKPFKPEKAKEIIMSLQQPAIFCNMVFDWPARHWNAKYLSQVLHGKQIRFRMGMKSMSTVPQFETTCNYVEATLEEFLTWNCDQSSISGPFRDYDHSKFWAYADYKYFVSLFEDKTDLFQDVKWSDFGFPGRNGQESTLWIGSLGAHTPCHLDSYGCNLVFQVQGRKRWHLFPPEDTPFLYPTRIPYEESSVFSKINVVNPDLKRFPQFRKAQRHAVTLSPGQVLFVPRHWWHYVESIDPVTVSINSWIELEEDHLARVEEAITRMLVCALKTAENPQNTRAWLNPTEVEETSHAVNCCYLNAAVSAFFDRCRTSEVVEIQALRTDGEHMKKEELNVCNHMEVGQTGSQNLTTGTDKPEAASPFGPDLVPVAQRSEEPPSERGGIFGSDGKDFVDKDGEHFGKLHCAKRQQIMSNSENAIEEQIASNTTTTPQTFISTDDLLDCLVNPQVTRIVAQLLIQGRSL
Chain of UniProt Q9NSC5 (Q9NSC5 whole entry, looked up): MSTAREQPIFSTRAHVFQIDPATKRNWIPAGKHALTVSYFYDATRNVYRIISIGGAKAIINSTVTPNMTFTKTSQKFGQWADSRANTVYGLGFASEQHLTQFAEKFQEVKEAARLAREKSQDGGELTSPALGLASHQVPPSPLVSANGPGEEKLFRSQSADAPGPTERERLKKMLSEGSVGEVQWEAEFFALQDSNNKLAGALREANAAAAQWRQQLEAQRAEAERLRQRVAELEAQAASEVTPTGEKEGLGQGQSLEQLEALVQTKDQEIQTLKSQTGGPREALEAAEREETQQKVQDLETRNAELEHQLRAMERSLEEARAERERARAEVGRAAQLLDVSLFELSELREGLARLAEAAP
Chain of UniProt Q9Y287 (Q9Y287 whole entry, looked up): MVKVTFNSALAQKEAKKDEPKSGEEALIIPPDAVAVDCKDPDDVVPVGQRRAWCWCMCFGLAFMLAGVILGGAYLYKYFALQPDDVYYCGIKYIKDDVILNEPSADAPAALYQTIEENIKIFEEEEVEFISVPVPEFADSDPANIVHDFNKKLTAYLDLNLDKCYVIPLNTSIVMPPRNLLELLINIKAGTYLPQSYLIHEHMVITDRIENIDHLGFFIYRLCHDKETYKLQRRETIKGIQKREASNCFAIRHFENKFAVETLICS
Chain of UniProt P42858 (P42858 whole entry, looked up): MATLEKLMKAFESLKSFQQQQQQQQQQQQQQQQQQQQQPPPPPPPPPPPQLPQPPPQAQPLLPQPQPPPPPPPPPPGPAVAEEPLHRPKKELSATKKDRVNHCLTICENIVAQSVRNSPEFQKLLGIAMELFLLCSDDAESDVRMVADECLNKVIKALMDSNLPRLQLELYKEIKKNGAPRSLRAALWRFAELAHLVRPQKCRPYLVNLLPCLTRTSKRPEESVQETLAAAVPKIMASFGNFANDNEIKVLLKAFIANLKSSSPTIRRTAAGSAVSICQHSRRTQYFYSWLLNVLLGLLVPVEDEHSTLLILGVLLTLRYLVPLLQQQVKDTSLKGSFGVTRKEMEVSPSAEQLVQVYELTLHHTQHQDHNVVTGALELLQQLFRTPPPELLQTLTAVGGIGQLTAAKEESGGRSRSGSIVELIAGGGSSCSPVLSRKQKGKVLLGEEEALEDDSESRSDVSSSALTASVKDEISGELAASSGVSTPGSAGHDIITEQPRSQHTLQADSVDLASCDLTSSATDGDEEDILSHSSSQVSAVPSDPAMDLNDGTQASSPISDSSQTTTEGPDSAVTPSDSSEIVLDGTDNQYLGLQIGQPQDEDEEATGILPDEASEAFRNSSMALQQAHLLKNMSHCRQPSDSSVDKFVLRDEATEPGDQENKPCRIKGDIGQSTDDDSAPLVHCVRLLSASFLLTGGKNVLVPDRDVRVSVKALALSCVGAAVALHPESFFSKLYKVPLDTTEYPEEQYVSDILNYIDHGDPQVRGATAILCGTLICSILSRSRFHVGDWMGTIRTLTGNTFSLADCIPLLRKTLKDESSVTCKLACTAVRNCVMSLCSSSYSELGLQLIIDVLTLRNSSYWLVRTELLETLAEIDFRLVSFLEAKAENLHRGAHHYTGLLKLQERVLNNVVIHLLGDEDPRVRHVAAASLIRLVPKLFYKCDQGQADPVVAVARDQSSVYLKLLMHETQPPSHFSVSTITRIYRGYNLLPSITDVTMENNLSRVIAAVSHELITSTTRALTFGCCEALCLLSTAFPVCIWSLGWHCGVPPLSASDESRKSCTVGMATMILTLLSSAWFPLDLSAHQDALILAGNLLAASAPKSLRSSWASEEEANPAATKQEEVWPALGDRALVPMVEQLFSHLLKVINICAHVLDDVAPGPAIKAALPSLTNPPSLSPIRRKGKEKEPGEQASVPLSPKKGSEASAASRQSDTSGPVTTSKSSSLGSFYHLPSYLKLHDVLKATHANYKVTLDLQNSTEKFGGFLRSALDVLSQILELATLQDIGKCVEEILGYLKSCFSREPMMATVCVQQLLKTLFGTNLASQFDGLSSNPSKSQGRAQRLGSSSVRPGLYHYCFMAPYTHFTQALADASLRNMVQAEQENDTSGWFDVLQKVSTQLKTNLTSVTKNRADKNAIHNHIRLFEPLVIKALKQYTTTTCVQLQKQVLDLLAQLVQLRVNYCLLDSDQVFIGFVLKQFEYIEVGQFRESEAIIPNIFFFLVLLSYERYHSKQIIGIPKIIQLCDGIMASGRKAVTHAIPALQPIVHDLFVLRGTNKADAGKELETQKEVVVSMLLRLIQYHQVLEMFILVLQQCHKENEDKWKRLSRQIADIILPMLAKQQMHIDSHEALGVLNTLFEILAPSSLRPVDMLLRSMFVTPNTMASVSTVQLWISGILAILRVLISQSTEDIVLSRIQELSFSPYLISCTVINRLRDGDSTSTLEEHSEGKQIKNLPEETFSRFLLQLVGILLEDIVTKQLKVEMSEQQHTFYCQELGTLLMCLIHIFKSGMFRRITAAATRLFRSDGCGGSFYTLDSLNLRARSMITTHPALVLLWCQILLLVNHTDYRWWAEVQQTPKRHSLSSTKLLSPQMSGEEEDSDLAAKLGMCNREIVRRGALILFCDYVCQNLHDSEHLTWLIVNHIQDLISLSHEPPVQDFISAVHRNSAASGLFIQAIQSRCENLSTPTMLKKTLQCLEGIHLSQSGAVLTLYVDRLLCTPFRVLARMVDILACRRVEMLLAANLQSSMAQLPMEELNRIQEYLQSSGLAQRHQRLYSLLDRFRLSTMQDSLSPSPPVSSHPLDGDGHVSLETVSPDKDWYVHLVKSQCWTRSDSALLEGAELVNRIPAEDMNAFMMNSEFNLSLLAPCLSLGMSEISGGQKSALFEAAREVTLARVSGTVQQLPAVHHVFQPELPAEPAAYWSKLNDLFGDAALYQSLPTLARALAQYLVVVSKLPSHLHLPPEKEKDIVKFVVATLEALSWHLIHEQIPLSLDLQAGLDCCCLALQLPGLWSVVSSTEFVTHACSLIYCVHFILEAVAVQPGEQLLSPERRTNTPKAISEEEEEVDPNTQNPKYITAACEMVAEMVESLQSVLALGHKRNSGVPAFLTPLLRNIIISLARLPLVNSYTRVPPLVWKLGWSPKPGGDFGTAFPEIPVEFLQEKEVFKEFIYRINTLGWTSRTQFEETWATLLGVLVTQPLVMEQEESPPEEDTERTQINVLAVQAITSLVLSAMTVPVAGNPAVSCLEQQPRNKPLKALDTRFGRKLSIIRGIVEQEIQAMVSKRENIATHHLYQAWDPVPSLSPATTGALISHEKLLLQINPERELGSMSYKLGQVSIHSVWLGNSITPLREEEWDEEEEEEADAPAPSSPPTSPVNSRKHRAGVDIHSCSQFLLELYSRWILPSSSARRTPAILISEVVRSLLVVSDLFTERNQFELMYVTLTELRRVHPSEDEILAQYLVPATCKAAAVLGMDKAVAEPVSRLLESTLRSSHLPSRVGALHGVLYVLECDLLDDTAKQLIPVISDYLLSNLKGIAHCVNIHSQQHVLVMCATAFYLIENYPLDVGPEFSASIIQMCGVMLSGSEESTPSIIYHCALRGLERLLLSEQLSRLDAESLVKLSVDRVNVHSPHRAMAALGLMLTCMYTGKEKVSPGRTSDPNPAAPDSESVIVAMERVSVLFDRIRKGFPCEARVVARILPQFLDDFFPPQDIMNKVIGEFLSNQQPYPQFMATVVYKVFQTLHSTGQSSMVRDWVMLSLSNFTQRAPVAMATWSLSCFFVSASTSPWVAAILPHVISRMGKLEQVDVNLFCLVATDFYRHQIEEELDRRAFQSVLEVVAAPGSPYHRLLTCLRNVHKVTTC

Target | log2 fold change (vemurafenib) | log2 fold change [1] | log2 fold change (barasertib) | log2 fold change [2] | log2 fold change (volasertib) | log2 fold change [3] | log2 fold change [4] | log2 fold change [5] | log2 fold change (saracatinib) | log2 fold change (sotrastaurin) | log2 fold change (alvocidib) | log2 fold change (Tubastatin A) | log2 fold change (defactinib) | log2 fold change [6] | log2 fold change (encorafenib) | log2 fold change [7] | log2 fold change (alisertib) | log2 fold change [8] | log2 fold change (gefitinib) | log2 fold change [9]
KIAA0930 isoform 2 (UniProt Q6ICG6) | -0.118 | -0.009 | 0.002 | 0.162 | 0.14 | 0.159 | -0.078 | 0.028 | 0.098 | 0.075 | -0.067 | 0.077 | 0.03 | -0.118 | -0.089 | -0.032 | 0.073 | 0.013 | -0.063 | 
HNRNPM (UniProt M0QZM1) | -0.027 |  | 0.229 | 0.171 |  |  |  |  | -0.066 | -0.054 |  |  | 0.073 | 0.128 | 0.006 | -0.025 |  |  |  | 
HECW2 (UniProt Q9P2P5) | 0.026 |  |  | -0.213 |  | -0.04 |  |  | 0.055 | 0.065 |  | -0.002 | -0.087 | -0.099 | 0 | 0.153 | 0.114 |  | 0.117 | 0.102
HNRNPM (UniProt M0R019) | -0.137 |  |  |  |  |  |  |  |  |  |  |  | -0.112 |  |  |  |  |  |  | 
ITM2B (UniProt Q9Y287) | 0.021 |  | 0.258 |  |  | -0.012 | -0.141 | 0.069 | -0.053 | -0.012 | 0.015 | 0.007 | 0.16 | 0.074 |  |  | 0.006 |  | 0.008 | 0.037
GTPBP6 (UniProt O43824) | -0.089 |  |  | 0.32 |  |  | -0.062 | -0.096 | -0.166 |  | 0.046 |  | 0.163 | 0.673 | -0.076 | 0.235 |  |  |  | 
H3-3A (UniProt P84243) | 0.027 | 0.015 | 0.067 | -0.017 | -0.006 |  | 0.027 | -0.025 |  | -0.028 | 0.021 |  | -0.04 |  | 0.132 | -0.034 |  | -0.032 |  | 0.063
HNRNPD (UniProt D6RF44) |  |  |  |  |  |  |  |  |  | 0.079 |  |  |  |  |  |  | -0.006 |  | -0.014 | 
GPLD1 (UniProt P80108) |  |  |  |  |  |  |  |  | 0.236 | -0.13 |  |  |  | -0.452 |  |  |  |  |  | 
HTT (UniProt P42858) | -0.083 |  | 0.044 | -0.063 |  | 0.052 | -0.039 | 0.152 | -0.033 | 0.01 | 0 | -0.195 | 0.048 | -0.043 | 0.008 | -0.003 | -0.005 |  | -0.032 | 0.022
GNB4 (UniProt Q9HAV0) |  | 0.089 | -0.046 | -0.018 | -0.036 | 0.016 | 0.001 | 0.166 | -0.165 | -0.04 | -0.114 | -0.002 |  | 0.01 | -0.01 | 0.141 | -0.168 | 0.095 | -0.364 (active) | -0.091
HNRNPL, A0A3B3ITJ4 |  | 0.087 | 0.14 |  | -0.072 |  |  |  |  |  |  |  |  |  |  |  |  | 0.032 |  | 
HOMER3 (UniProt Q9NSC5) |  | 0.123 | -0.129 |  | -0.011 |  | 0.037 | -0.071 |  | 0.028 | -0.066 |  |  |  |  |  |  | 0.069 |  | 
HSPBAP1 (UniProt Q96EW2) |  | 0.04 | 0.012 | 0.155 | 0.044 | -0.058 | -0.293 | -0.038 | -0.054 | 0.027 | -0.094 | -0.139 |  | -0.547 (active) | 0.097 | -0.154 | -0.113 | -0.104 | -0.005 | 0.02
